# Assay results published in PubChem BioAssay (NCI).
# About 79,000 compounds went through this panel and 15% of them were active in at least one assay; those are over-represented in the sample as a whole. Values without a mark were called inactive. Active and inactive are the calls of the source. Cut-off read from the data, not from the text of the source: active = growth inhibition above about 70%; inactive = the rest.
# Key:
# [1] = NCI Yeast Anticancer Drug Screen. Data for the rad52 strain (AID 147);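 note: 0% = growth of vehicle-treated control cultures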; settings: S. cerevisiae rad52 mutant growth inhibition, hits give high values
# Procedure, shortened: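 Yeast strain carrying a DNA damage repair alteration was exposed to test compounds. Growth inhibition was measured relative to vehicle-treated controls.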
# [2] = NCI Yeast Anticancer Drug Screen. Data for the wt1 strain (AID 149);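 note: 0% = growth of vehicle-treated wt1 cultures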; settings: S. cerevisiae wt1 strain (SPY 50644) growth inhibition, hits give high values
# Procedure, shortened: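 wt1 yeast, compound-treated; % growth inhibition vs vehicle control.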
# [3] = NCI Yeast Anticancer Drug Screen. Data for the rad50EPP+ strain (AID 151);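 note: 0% = growth of vehicle-treated control cultures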; settings: S. cerevisiae rad50 mutant strain, hits give high values
# Procedure, shortened: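 Yeast strain carrying rad50 alteration (rad50EPP+) exposed to compounds; growth inhibition measured relative to vehicle-treated controls.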
# [4] = NCI Yeast Anticancer Drug Screen. Data for the rad50 strain (AID 155);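 note: 0% = growth of vehicle-only cultures of the same strain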; settings: S. cerevisiae rad50 strain growth inhibition, hits give high values
# Procedure, shortened: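 Genetically altered yeast (DNA repair pathway); compound treatment; growth inhibition vs vehicle ctrl.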
# [5] = NCI Yeast Anticancer Drug Screen. Data for the mec2-1 strain (AID 157); settings: S. cerevisiae mec2-1 strain, hits give high values
# Procedure, shortened: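 mec2-1 yeast strain, carrying an alteration in DNA damage repair or cell cycle control, was exposed to compounds; growth inhibition was measured relative to vehicle-treated controls.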
# [6] = NCI Yeast Anticancer Drug Screen. Data for the rad14 strain (AID 159);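 note: 0% = growth of vehicle-treated control cultures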; settings: S. cerevisiae rad14 strain growth inhibition, hits give high values
# Procedure, shortened: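 Test compounds were applied to a repair-deficient yeast strain. Its growth was then compared with that of cultures given vehicle alone, and inhibition was expressed relative to those controls.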
# [7] = NCI Yeast Anticancer Drug Screen. Data for the sgs1 mgt1 strain (AID 161);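 note: 0% = growth of cultures given vehicle only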; settings: S. cerevisiae sgs1 mgt1 strain, hits give high values
# Procedure, shortened: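 Yeast cells carrying a defined DNA-repair defect were exposed to test compounds. Growth inhibition was measured relative to vehicle-treated controls.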
# [8] = NCI Yeast Anticancer Drug Screen. Data for the CLN2oe strain (AID 163);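 note: 0% = growth of vehicle-only control cultures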; settings: S. cerevisiae CLN2oe strain, hits give high values
# Procedure, shortened: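 Yeast cells carrying a defined cell-cycle control alteration were exposed to test compounds. Growth inhibition was scored against vehicle-treated control cultures.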
# [9] = NCI Yeast Anticancer Drug Screen. Data for the cln2 rad14 strain (AID 165);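 note: 0% = growth equal to vehicle treated cultures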; settings: S. cerevisiae cln2 rad14 strain, hits give high values
# Procedure, shortened: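 Yeast carrying cln2 and rad14 alterations (cell cycle control and DNA damage repair) were exposed to compounds. Growth inhibition was measured against vehicle-treated controls.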
# [10] = NCI Yeast Anticancer Drug Screen. Data for the bub3 strain (AID 167); settings: S. cerevisiae bub3 mutant strain, hits give high values
# Procedure, shortened: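 Yeast carrying a defined mutation is treated with each compound, and growth is compared with that of vehicle-exposed cells to give inhibition.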
# [11] = NCI Yeast Anticancer Drug Screen. Data for the wt2 strain (AID 169);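 note: 0% = growth of vehicle-treated yeast cultures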; settings: S. cerevisiae wt2 strain growth inhibition, hits give high values
# Procedure, shortened: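 Yeast cells were exposed to test compounds, and growth inhibition was measured relative to vehicle-treated controls.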
# [12] = NCI Yeast Anticancer Drug Screen. Data for the mlh1 strain (AID 171);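 note: 0% = growth of vehicle-treated control cultures of the same strain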; settings: S. cerevisiae mlh1 strain growth inhibition, hits give high values
# Procedure, shortened: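 Yeast carrying a defined genetic alteration in DNA damage repair or cell cycle control were exposed to test compounds. Growth inhibition was measured relative to vehicle-treated controls.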
# [13] = NCI Yeast Anticancer Drug Screen. Data for the sgs1 strain (AID 173);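 note: 0% = growth of vehicle-only control cultures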; settings: S. cerevisiae sgs1 mutant, hits give high values
# Procedure, shortened: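 Yeast mutant strains carrying defined defects in DNA damage repair or cell cycle control were exposed to test compounds. Growth inhibition was scored against vehicle-treated controls.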
# [14] = NCI Yeast Anticancer Drug Screen. Data for the mlh1 rad18 strain (AID 175); settings: S. cerevisiae mlh1 rad18 strain growth inhibition, hits give high values
# Procedure, shortened: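 Growth inhibition of the yeast strain was measured after compound exposure and expressed relative to vehicle-treated controls. The strain carries defined defects in DNA damage repair.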
# [15] = NCI Yeast Anticancer Drug Screen. Data for the rad18 strain (AID 177); settings: S. cerevisiae rad18 mutant growth inhibition, hits give high values
# Procedure, shortened: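 Yeast carrying a defined DNA damage repair alteration were exposed to compounds. Growth inhibition was expressed relative to vehicle-treated controls.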
# [16] = at 5.0 µM (retest, dose inferred, filed as 0.5)
# [17] = at 50.0 µM (retest, dose inferred, filed as 5.0)
compound,measurement,setting,value
CCCc1[nH]nc(C(N)=O)c1N=NN(C)C,growth inhibition,[1]; at 1.2 µM,2%
same,growth inhibition,[1]; at 3.7 µM,12%
same,growth inhibition,[1]; at 11.0 µM,37%
same,growth inhibition,[1]; at 33.0 µM,90% (active)
same,growth inhibition,[1]; at 100.0 µM,96% (active)
same,growth inhibition,[2]; at 1.2 µM,-6%
same,growth inhibition,[2]; at 3.7 µM,-4%
same,growth inhibition,[2]; at 11.0 µM,-7%
same,growth inhibition,[2]; at 33.0 µM,-4%
same,growth inhibition,[2]; at 100.0 µM,5%
same,growth inhibition,[3]; at 1.2 µM,2%
same,growth inhibition,[3]; at 3.7 µM,16%
same,growth inhibition,[3]; at 11.0 µM,43%
same,growth inhibition,[3]; at 33.0 µM,82% (active)
same,growth inhibition,[3]; at 100.0 µM,95% (active)
same,growth inhibition,[4]; at 1.2 µM,3%
same,growth inhibition,[4]; at 3.7 µM,4%
same,growth inhibition,[4]; [16],-108%
same,growth inhibition,[4]; at 11.0 µM,31%
same,growth inhibition,[4]; at 33.0 µM,83% (active)
same,growth inhibition,[4]; [17],81% (active)
same,growth inhibition,[4]; at 50.0 µM,94.8% (active)
same,growth inhibition,[4]; at 100.0 µM,94% (active)
same,growth inhibition,[5]; at 1.2 µM,1%
same,growth inhibition,[5]; at 3.7 µM,-1%
same,growth inhibition,[5]; [16],-44%
same,growth inhibition,[5]; at 11.0 µM,-14%
same,growth inhibition,[5]; at 33.0 µM,11%
same,growth inhibition,[5]; [17],-15%
same,growth inhibition,[5]; at 50.0 µM,14.1%
same,growth inhibition,[5]; at 100.0 µM,63%
same,growth inhibition,[6]; at 1.2 µM,0%
same,growth inhibition,[6]; at 3.7 µM,-1%
same,growth inhibition,[6]; at 11.0 µM,5%
same,growth inhibition,[6]; at 33.0 µM,11%
same,growth inhibition,[6]; at 100.0 µM,30%
same,growth inhibition,[7]; [16],-55%
same,growth inhibition,[7]; [17],18%
same,growth inhibition,[7]; at 50.0 µM,44.1%
same,growth inhibition,[8]; at 1.2 µM,-3%
same,growth inhibition,[8]; at 3.7 µM,-3%
same,growth inhibition,[8]; at 11.0 µM,2%
same,growth inhibition,[8]; at 33.0 µM,-3%
same,growth inhibition,[8]; at 100.0 µM,5%
same,growth inhibition,[9]; [16],-59%
same,growth inhibition,[9]; [17],-48%
same,growth inhibition,[9]; at 50.0 µM,13.4%
same,growth inhibition,[10]; at 1.2 µM,-13%
same,growth inhibition,[10]; at 3.7 µM,-9%
same,growth inhibition,[10]; [16],-60%
same,growth inhibition,[10]; at 11.0 µM,-5%
same,growth inhibition,[10]; at 33.0 µM,-6%
same,growth inhibition,[10]; [17],-73%
same,growth inhibition,[10]; at 50.0 µM,-0.25%
same,growth inhibition,[10]; at 100.0 µM,4%
same,growth inhibition,[11]; at 1.2 µM,-1%
same,growth inhibition,[11]; at 3.7 µM,0%
same,growth inhibition,[11]; at 11.0 µM,-1%
same,growth inhibition,[11]; at 33.0 µM,3%
same,growth inhibition,[11]; at 100.0 µM,10%
same,growth inhibition,[12]; at 1.2 µM,7%
same,growth inhibition,[12]; at 3.7 µM,-5%
same,growth inhibition,[12]; at 11.0 µM,-2%
same,growth inhibition,[12]; at 33.0 µM,0%
same,growth inhibition,[12]; at 100.0 µM,11%
same,growth inhibition,[13]; at 1.2 µM,0%
same,growth inhibition,[13]; at 3.7 µM,-3%
same,growth inhibition,[13]; at 11.0 µM,24%
same,growth inhibition,[13]; at 33.0 µM,56%
same,growth inhibition,[13]; at 100.0 µM,85% (active)
same,growth inhibition,[14]; [16],-120%
same,growth inhibition,[14]; [17],13%
same,growth inhibition,[14]; at 50.0 µM,73.5% (active)
same,growth inhibition,[15]; at 1.2 µM,-2%
same,growth inhibition,[15]; at 3.7 µM,6%
same,growth inhibition,[15]; at 11.0 µM,32%
same,growth inhibition,[15]; at 33.0 µM,83% (active)
same,growth inhibition,[15]; at 100.0 µM,94% (active)
